Results published in paper PMC7862700, “An all-to-all approach to the identification of sequence-specific readers for epigenetic DNA modifications on cytosine”.

Experiments:
Assay in all cases: DAPPL (digital affinity profiling via proximity ligation, sequencing); 10 mM Tris-HCl pH 7.5, 50 mM NaCl, 1 mM DTT, 4% glycerol, room temperature, 30 min; GST-TFs on glutathione beads, 16-mer random dsDNA library, 0.1% formaldehyde crosslink after washing; high values mean tight binding
FLI1 = molecular target: T1, FLI1 (Homo sapiens, UniProt Q01543 1-452); details: protein: recombinant; tags: N-terminal GST; dsDNA, one strand shown
T1 sequence: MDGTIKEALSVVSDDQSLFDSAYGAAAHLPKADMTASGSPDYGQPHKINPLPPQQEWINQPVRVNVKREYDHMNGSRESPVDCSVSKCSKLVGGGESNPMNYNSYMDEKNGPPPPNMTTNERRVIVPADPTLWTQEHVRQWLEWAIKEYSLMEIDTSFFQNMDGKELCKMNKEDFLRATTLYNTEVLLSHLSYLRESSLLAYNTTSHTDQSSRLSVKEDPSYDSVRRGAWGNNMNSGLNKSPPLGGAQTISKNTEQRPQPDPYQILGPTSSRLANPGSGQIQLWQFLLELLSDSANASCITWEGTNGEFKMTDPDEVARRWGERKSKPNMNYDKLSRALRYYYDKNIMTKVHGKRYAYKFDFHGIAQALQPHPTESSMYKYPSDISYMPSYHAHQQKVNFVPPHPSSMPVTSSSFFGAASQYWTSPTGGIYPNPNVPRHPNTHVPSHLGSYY
Summary of the method: (§1)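 After expression in yeast as GST fusions, human transcription factors were bound to glutathione beads, DNA-barcoded and mixed with a tag-only sample. The pools were incubated with 200 nmole of a 16-mer random double-stranded DNA library in Tris/NaCl/DTT/glycerol buffer (30 min, room temperature), washed and crosslinked with 0.1% formaldehyde. Proximity ligation with BsaI/T4 ligase ran for 1 h at 37 °C, before PCR amplification and sequencing on an Illumina NextSeq500. Binding signal is a hexamer's read frequency for a factor divided by its frequency for the tag-only sample.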

ELK1 = molecular target: T2, ELK1 (Homo sapiens, UniProt P19419 1-428); details: protein: recombinant; tags: N-terminal GST; dsDNA, one strand shown
T2 sequence: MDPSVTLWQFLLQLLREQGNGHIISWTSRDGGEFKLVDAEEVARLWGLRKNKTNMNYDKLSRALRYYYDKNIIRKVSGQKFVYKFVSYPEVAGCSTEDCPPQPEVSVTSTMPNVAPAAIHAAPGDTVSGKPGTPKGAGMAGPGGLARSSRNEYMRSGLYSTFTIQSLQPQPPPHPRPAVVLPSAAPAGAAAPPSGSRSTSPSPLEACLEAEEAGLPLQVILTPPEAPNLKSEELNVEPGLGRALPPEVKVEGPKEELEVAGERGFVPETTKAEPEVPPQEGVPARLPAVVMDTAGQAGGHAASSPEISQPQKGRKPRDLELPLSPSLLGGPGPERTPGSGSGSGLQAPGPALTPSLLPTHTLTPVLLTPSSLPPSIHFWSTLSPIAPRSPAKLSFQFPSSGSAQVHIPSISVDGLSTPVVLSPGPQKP
Summary of the method: as §1

GABPA = molecular target: T3, GABPA (Homo sapiens, UniProt Q06546 1-454); details: protein: recombinant; tags: N-terminal GST; dsDNA, one strand shown
T3 sequence: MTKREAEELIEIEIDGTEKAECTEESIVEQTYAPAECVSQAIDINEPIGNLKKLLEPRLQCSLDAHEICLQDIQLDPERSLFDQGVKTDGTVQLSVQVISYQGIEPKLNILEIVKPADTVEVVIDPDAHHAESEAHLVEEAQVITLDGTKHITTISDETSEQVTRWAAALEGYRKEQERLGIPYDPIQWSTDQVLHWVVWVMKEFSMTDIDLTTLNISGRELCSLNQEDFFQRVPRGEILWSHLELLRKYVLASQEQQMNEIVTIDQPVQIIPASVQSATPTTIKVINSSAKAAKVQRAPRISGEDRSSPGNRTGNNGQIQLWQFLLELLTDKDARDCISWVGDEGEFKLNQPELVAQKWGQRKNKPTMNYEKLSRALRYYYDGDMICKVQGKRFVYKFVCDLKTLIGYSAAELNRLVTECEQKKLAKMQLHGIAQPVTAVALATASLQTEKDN
Summary of the method: as §1

ERG = molecular target: T4, ERG (Homo sapiens, UniProt P11308 1-479); details: protein: recombinant; tags: N-terminal GST; dsDNA, one strand shown
T4 sequence: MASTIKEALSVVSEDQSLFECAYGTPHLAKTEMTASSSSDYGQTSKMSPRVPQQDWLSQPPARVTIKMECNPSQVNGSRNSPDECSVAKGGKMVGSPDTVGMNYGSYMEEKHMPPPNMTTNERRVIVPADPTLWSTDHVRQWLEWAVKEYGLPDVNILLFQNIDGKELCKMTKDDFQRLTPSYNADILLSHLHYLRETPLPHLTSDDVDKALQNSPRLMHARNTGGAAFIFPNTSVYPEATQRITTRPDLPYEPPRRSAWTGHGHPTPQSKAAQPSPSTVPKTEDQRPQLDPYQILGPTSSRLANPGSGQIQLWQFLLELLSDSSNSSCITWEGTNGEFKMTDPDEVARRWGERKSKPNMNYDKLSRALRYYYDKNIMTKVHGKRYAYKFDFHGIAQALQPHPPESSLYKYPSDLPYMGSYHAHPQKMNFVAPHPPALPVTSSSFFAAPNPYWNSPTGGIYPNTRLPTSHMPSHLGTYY
Summary of the method: as §1

ELF1 = ELF1 (Homo sapiens, UniProt P32519 1-619); details: protein: recombinant; tags: N-terminal GST; dsDNA, one strand shown
Chain of ELF1 (P32519 whole entry): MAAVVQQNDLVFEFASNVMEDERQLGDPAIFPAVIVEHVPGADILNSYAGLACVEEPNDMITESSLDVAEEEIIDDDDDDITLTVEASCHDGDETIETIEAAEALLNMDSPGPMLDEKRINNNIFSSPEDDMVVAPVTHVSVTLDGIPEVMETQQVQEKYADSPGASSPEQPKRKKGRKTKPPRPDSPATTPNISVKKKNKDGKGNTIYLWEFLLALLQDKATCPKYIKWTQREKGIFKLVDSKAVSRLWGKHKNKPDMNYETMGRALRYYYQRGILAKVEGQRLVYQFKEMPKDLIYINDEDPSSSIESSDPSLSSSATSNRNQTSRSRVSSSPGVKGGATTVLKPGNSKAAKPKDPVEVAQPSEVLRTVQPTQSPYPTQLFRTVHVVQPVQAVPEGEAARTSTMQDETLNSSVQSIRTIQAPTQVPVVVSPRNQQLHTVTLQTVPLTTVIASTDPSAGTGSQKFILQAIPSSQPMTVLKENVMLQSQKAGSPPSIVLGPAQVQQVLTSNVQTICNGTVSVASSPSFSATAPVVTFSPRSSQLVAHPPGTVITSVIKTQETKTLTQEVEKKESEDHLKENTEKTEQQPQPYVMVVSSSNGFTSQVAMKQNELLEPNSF
Summary of the method: as §1

EHF = molecular target: T5, EHF (Homo sapiens, UniProt Q9NZC4 1-300); details: protein: recombinant; tags: N-terminal GST; dsDNA, one strand shown
T5 sequence: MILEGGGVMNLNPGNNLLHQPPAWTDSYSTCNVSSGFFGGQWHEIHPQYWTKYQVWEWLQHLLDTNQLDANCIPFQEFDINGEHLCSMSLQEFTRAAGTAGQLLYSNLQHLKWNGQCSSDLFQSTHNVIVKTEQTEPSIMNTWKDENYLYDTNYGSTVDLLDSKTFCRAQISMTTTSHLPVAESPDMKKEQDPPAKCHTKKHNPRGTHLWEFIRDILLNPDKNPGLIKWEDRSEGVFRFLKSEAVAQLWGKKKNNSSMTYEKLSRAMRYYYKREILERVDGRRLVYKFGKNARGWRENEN
Summary of the method: as §1

SPI1 = SPI1 (Homo sapiens, UniProt P17947 1-270); details: protein: recombinant; tags: N-terminal GST; dsDNA, one strand shown
Summary of the method: as §1

SPIB = SPIB (Homo sapiens, UniProt Q01892 1-262); details: protein: recombinant; tags: N-terminal GST; dsDNA, one strand shown
Chain of SPIB (Q01892 whole entry): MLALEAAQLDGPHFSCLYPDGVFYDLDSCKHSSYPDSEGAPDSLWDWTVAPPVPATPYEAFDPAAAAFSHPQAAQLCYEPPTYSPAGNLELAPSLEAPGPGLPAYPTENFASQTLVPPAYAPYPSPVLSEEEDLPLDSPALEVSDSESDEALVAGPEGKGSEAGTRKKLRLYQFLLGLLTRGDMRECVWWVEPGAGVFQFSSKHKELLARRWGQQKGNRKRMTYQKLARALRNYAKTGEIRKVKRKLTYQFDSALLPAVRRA
Summary of the method: as §1

ELK3 = molecular target: T6, ELK3 (Homo sapiens, UniProt P41970 1-407); details: protein: recombinant; tags: N-terminal GST; dsDNA, one strand shown
T6 sequence: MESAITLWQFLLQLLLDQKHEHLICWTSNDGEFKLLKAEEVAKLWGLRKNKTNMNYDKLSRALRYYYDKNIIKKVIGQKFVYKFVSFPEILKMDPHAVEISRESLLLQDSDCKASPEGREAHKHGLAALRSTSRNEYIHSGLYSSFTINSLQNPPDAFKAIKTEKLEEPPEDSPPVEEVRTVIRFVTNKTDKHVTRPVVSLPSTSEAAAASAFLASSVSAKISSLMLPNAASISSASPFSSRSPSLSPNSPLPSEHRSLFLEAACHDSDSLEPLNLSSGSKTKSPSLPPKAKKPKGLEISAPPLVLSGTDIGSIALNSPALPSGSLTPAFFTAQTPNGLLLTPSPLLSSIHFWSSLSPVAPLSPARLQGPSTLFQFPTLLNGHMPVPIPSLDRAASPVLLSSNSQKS
Summary of the method: as §1

FEV = molecular target: T7, FEV (Homo sapiens, UniProt Q99581 1-238); details: protein: recombinant; tags: N-terminal GST; dsDNA, one strand shown
T7 sequence: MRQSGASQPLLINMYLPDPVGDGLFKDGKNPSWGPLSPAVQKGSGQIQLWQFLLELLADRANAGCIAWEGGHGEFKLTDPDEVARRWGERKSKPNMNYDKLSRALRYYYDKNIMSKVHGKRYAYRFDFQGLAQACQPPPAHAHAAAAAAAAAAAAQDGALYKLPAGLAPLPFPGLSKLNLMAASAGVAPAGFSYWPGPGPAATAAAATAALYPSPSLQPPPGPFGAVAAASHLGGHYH
Summary of the method: as §1

ETV5 = ETV5 (Homo sapiens, UniProt P41161 1-510); details: protein: recombinant; tags: N-terminal GST; dsDNA, one strand shown
Chain of ETV5 (P41161 whole entry): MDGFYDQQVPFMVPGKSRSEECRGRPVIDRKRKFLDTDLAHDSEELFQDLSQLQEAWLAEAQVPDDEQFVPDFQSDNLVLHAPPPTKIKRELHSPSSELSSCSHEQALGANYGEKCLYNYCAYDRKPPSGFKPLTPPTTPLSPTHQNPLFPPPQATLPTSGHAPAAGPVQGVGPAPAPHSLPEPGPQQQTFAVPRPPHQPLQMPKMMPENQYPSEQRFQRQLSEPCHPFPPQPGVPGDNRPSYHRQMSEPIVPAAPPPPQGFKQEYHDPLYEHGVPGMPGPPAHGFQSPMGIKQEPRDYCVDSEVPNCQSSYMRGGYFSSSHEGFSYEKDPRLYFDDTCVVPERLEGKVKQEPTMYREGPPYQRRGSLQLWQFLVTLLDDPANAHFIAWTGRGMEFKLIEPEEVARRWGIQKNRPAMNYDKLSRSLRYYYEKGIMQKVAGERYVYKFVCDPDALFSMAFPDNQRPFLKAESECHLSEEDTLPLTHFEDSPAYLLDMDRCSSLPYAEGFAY
Summary of the method: as §1

HSF1 = HSF1 (Homo sapiens, UniProt Q00613 1-529); details: protein: recombinant; tags: N-terminal GST; chain copies: 3; dsDNA, one strand shown
Chain of HSF1 (Q00613 whole entry): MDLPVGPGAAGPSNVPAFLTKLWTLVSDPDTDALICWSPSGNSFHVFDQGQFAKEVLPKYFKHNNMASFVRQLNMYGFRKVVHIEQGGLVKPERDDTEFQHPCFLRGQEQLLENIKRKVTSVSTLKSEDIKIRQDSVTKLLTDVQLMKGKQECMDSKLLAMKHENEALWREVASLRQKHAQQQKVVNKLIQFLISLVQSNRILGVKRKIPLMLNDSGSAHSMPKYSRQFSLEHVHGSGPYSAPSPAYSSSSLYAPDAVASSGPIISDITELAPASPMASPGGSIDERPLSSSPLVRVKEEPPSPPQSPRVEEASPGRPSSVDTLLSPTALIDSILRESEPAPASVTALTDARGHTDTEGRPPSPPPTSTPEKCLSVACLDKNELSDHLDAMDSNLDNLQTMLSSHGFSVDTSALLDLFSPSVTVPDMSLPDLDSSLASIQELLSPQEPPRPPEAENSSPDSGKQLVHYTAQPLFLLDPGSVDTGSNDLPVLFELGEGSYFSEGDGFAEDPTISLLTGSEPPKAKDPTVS
Summary of the method: as §1

SPIC = molecular target: T8, SPIC (Homo sapiens, UniProt Q8N5J4 1-248); details: protein: recombinant; tags: N-terminal GST; dsDNA, one strand shown
T8 sequence: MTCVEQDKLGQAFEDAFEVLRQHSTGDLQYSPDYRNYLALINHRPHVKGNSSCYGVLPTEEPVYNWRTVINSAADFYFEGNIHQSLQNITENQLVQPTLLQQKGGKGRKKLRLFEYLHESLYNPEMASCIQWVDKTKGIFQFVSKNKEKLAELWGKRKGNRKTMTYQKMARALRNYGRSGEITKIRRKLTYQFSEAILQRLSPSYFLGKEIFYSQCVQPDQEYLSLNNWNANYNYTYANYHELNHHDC
Summary of the method: as §1

ELF4 = ELF4 (Homo sapiens, UniProt Q99607 1-663); details: protein: recombinant; tags: N-terminal GST; dsDNA, one strand shown
Chain of ELF4 (Q99607 whole entry): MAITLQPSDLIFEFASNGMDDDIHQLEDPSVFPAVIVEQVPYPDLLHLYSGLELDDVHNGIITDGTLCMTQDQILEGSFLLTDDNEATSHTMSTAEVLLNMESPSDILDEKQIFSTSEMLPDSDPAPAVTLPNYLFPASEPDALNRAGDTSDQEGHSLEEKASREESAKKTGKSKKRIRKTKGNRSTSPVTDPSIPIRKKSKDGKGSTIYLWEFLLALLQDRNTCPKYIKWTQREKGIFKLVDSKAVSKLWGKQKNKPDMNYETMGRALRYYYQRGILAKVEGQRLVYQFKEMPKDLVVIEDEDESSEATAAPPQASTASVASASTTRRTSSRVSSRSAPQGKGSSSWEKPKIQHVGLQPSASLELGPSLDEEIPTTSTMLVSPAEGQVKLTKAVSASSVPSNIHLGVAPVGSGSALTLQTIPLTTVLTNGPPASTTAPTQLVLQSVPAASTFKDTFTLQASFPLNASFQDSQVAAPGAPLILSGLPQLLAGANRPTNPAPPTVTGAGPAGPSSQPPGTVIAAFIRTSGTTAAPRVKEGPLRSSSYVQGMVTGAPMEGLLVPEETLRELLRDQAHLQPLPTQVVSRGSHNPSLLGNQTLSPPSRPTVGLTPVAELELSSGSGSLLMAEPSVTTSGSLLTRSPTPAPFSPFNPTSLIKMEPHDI
Summary of the method: as §1

ELK4 = molecular target: T9, ELK4 (Homo sapiens, UniProt P28324-2 1-405); details: protein: recombinant; tags: N-terminal GST; dsDNA, one strand shown
T9 sequence: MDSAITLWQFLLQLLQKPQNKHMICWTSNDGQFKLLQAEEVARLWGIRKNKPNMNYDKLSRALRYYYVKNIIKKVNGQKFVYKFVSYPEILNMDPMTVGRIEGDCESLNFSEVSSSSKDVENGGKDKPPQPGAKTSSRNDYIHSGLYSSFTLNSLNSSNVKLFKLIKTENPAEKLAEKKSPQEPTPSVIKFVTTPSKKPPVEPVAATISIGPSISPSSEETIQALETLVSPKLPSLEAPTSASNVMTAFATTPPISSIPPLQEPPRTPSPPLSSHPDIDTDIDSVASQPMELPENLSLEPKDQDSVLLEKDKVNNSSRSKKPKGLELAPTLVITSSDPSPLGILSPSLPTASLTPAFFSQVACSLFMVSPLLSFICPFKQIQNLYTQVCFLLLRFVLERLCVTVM
Summary of the method: as §1

ETV2 = molecular target: T10, ETV2 (Homo sapiens, UniProt O00321 1-342); details: protein: recombinant; tags: N-terminal GST; dsDNA, one strand shown
T10 sequence: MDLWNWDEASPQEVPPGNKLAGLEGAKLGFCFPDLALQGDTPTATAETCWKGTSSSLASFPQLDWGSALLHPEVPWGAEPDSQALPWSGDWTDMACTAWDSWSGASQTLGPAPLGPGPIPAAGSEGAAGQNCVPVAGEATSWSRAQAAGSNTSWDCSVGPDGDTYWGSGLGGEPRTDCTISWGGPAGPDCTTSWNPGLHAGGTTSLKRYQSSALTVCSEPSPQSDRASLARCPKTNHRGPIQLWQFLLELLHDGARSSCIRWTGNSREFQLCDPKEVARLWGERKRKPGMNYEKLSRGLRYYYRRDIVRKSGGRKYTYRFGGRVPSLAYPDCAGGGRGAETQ
Summary of the method: as §1

ELF3 = molecular target: T11, ELF3 (Homo sapiens, UniProt P78545 1-371); details: protein: recombinant; tags: N-terminal GST; dsDNA, one strand shown
T11 sequence: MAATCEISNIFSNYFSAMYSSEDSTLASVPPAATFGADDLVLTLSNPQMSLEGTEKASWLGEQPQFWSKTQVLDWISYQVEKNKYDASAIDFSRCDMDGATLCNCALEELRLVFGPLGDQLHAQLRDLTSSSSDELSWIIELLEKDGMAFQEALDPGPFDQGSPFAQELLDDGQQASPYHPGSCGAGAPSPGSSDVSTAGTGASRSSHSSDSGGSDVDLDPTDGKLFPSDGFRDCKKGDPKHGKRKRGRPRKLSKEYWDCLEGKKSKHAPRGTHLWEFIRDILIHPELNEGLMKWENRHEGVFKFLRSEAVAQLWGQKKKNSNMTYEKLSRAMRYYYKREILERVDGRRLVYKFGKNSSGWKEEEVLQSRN
Summary of the method: as §1

ETV1 = ETV1 (Homo sapiens, UniProt P50549 1-477); details: protein: recombinant; tags: N-terminal GST; dsDNA, one strand shown
Chain of ETV1 (P50549 whole entry): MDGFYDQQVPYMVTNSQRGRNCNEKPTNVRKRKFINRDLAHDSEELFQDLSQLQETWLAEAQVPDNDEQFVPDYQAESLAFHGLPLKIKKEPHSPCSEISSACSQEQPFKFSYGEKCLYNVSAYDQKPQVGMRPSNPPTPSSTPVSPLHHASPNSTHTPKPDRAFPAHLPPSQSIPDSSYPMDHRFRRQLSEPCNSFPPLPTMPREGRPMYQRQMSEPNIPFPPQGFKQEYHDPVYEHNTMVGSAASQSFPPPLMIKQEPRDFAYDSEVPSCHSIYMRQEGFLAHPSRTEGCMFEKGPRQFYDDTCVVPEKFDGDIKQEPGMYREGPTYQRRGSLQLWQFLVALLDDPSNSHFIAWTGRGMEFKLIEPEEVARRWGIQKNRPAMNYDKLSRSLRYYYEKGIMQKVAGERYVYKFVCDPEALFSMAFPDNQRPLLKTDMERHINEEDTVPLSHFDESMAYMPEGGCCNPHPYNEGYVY
Summary of the method: as §1

In the case of CGCCGA, the binding signal (FLI1) is reported as 1.19 fold enrichment (6-mer frequency, TF over GST control), the binding signal (ELK1) is reported as 1.2 fold enrichment (6-mer frequency, TF over GST control) and the binding signal (GABPA) is reported as 1.26 fold enrichment (6-mer frequency, TF over GST control). For the same sequence, the binding signal (ERG) was 1.1 fold enrichment (6-mer frequency, TF over GST control), the binding signal (ELF1) was 1.19 fold enrichment (6-mer frequency, TF over GST control) and the binding signal (EHF) was 1.22 fold enrichment (6-mer frequency, TF over GST control). The binding signal (SPI1) was 1.16 fold enrichment (6-mer frequency, TF over GST control), the binding signal (SPIB) was 1.18 fold enrichment (6-mer frequency, TF over GST control) and the binding signal (ELK3) was 1.22 fold enrichment (6-mer frequency, TF over GST control). The binding signal (FEV) was 1.21 fold enrichment (6-mer frequency, TF over GST control), the binding signal (ETV5) was 1.13 fold enrichment (6-mer frequency, TF over GST control) and the binding signal (HSF1) was 1.2 fold enrichment (6-mer frequency, TF over GST control). For the same sequence, the binding signal (SPIC) was 1.18 fold enrichment (6-mer frequency, TF over GST control), the binding signal (ELF4) was 1.26 fold enrichment (6-mer frequency, TF over GST control) and the binding signal (ELK4) was 1.28 fold enrichment (6-mer frequency, TF over GST control). For the same sequence, the binding signal (ETV2) was 1.16 fold enrichment (6-mer frequency, TF over GST control), the binding signal (ELF3) was 1.03 fold enrichment (6-mer frequency, TF over GST control) and the binding signal (ETV1) was 1.15 fold enrichment (6-mer frequency, TF over GST control).
